In the supplement of paper PMC10849652:
Of roughly 7,900 targets only a part is listed; those with a hit were picked by preference. About 0.6% of all pairs of compound and target were hits.

Assays:
Experiment in all cases: log2 fold change, soluble protein after heating vs DMSO (PISA); higher = thermal stabilisation; K562 cells, 10 uM, 30 min; active = over 0.2 and 3.5 SD of the protein, either way, in both replicates (recomputed)
[1] = compound: NC(=O)Nc1cc(-c2cccc(F)c2)sc1C(=O)N[C@H]1CCCNC1
Procedure, shortened: (§1)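 K562 cells (2×10^6 cells/mL) were treated with 10 μM compound for 30 min, and aliquots were heated for 3 min over 48°C-58°C. Pooled aliquots were extracted in PBS with 0.5% NP-40 at 4°C, and the supernatant after 21,000xg for 90 min was measured by TMTpro 16plex LC-MS/MS with channel sums equalised. Reported thermal stability, relative to control samples and from duplicates, is a log2 fold change.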

[2] = compound: NC(=O)c1cnc(N[C@@H]2CCCC[C@@H]2N)nc1Nc1cccc(-n2nccn2)c1
Procedure, shortened: as §1

[3] = compound: NC1(c2ccc(-c3nc4ccn5c(=O)[nH]nc5c4cc3-c3ccccc3)cc2)CCC1
Procedure, shortened: as §1

[4] = compound: NCC(=O)Nc1ccc(-n2nc(C(F)(F)F)cc2-c2ccc3c(ccc4ccccc43)c2)cc1
Procedure, shortened: as §1

[5] = compound: Nc1ccccc1NC(=O)c1ccc(CNC(=O)OCc2cccnc2)cc1 [entinostat]
Procedure, shortened: as §1

[6] = compound: O=C(CCCCCCC(=O)Nc1ccccc1)NO [vorinostat]
Procedure, shortened: as §1

[7] = compound: O=C(CCCCCCNC(=O)c1cnc(N(c2ccccc2)c2ccccc2Cl)nc1)NO [citarinostat]
Procedure, shortened: as §1

[8] = compound: O=C(O)c1ccc2c(c1)nc(Nc1cccc(Cl)c1)c1ccncc12 [silmitasertib]
Procedure, shortened: as §1

[9] = compound: O=C1NC(=O)C(c2cnc3ccccn23)=C1c1cn2c3c(cc(F)cc13)CN(C(=O)N1CCCCC1)CC2
Procedure, shortened: as §1

[10] = compound: c1cc(OCCN2CCCCC2)cc(-c2n[nH]c3ccc(-c4nnc[nH]4)cc23)c1
Procedure, shortened: as §1

Measured: log2 fold change

FNTA (UniProt P49354)
inactive: [1] 0.009 | [2] 0.061 | [3] 0.028 | [4] 0 | [5] -0.02 | [6] 0.004 | [7] -0.02 | [8] 0.016 | [9] -0.001
active: [10] 0.696

FUCA1 (UniProt P04066)
inactive: [1] 0.028 | [2] -0.028 | [4] -0.03 | [5] 0.014 | [6] 0.015 | [7] 0.096 | [8] 0.019 | [9] -0.043
active: [3] -0.519 | [10] -0.372

GMEB2 (UniProt Q9UKD1)
inactive: [1] -0.039 | [2] -0.079 | [3] 0.056 | [4] -0.119 | [5] 0.064 | [6] 0.063 | [7] 0.086 | [8] 0.044 | [9] -0.194 | [10] -0.037

IFRD2 isoform 2 (UniProt Q12894)
UniProt Q12894, sequence (Q12894 whole entry, looked up): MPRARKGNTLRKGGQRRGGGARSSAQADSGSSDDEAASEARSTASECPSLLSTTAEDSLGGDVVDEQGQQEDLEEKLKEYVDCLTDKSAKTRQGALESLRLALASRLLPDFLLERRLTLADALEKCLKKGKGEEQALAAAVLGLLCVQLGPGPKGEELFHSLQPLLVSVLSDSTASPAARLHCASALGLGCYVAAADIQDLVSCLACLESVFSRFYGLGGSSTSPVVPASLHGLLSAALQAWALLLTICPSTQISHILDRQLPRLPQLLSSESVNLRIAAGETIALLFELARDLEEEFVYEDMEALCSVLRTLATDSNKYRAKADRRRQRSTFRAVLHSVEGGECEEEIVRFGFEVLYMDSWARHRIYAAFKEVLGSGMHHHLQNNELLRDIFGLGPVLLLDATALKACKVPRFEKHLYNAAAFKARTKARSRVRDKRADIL
inactive: [1] -0.044 | [2] -0.279 | [3] 0.003 | [4] 0.11 | [5] -0.2 | [6] -0.244 | [7] -0.028 | [8] 0.276 | [9] -0.008 | [10] 0.046

IFT80 isoform 3 (UniProt Q9P2H3)
inactive: [1] 0.027 | [2] 0.031 | [3] -0.081 | [4] 0.003 | [5] -0.005 | [6] 0.04 | [7] 0.011 | [8] -0.085 | [9] -0.086 | [10] -0.093

GSK3B isoform 2 (UniProt P49841)
UniProt P49841, sequence (P49841 whole entry, looked up): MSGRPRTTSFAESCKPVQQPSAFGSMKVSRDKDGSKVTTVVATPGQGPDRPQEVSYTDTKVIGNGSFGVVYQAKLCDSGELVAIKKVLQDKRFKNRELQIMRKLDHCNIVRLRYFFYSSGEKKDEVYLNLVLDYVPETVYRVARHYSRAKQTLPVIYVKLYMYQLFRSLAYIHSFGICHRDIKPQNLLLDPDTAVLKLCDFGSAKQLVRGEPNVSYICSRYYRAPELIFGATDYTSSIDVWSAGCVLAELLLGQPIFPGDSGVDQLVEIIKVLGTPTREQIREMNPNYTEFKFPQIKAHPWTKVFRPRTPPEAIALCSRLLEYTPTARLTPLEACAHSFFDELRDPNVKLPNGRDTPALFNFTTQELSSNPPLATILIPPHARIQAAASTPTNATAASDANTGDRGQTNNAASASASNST
active: [9] 0.29
inactive: [1] -0.027 | [2] -0.06 | [3] -0.055 | [4] -0.028 | [5] 0.005 | [6] 0.023 | [7] 0.047 | [8] 0.012

GNPAT (UniProt O15228)
UniProt O15228, sequence (O15228 whole entry, looked up): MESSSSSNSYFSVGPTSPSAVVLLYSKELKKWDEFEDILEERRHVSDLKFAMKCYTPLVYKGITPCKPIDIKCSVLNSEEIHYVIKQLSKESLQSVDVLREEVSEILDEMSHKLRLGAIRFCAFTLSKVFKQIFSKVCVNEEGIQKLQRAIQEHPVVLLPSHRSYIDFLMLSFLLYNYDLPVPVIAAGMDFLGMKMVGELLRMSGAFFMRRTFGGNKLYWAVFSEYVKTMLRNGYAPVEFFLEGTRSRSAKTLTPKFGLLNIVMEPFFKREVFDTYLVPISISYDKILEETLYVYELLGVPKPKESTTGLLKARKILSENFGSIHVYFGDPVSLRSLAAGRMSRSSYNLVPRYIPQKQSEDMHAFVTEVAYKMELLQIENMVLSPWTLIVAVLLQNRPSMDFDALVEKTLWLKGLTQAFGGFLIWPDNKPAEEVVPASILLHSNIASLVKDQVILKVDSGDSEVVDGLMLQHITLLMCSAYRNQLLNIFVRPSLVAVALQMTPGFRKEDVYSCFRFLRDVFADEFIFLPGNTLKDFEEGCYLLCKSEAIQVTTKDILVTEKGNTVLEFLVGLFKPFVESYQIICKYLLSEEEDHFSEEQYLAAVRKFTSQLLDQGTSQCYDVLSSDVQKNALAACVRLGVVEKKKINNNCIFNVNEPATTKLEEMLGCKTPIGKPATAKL
inactive: [1] 0.02 | [2] -0.008 | [3] -0.066 | [4] 0 | [5] 0.021 | [6] -0.008 | [7] 0.041 | [8] -0.041 | [9] -0.061 | [10] -0.02

HNRNPH1 (UniProt P31943)
UniProt P31943, sequence (P31943 whole entry, looked up): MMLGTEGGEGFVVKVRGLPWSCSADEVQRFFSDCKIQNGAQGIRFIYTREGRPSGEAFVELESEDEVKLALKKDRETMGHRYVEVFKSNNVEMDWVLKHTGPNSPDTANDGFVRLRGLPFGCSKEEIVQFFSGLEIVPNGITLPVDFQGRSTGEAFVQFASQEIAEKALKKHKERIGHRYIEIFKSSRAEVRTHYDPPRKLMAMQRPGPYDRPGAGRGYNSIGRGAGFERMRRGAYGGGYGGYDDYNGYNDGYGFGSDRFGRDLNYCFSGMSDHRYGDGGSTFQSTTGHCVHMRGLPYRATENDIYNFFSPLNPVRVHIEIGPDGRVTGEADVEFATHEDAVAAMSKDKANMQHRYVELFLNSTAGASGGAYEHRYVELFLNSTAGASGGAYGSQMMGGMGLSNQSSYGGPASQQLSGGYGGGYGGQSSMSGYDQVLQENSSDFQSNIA
inactive: [1] 0.052 | [2] -0.023 | [3] -0.075 | [4] -0.059 | [5] 0.118 | [6] 0.168 | [7] 0.09 | [8] 0.024 | [9] -0.105 | [10] -0.074

FDFT1 (UniProt P37268)
inactive: [1] 0.044 | [2] 0.064 | [3] -0.042 | [4] 0.035 | [5] -0.008 | [6] -0.018 | [7] 0.086 | [8] -0.031 | [9] 0.004 | [10] 0.093

HAUS4 (UniProt Q9H6D7)
inactive: [1] 0.067 | [2] -0.165 | [3] 0.229 | [4] -0.089 | [5] 0.12 | [6] 0.01 | [7] -0.106 | [8] 0.095 | [9] 0.088 | [10] -0.08

FANCD2 isoform 1 (UniProt Q9BXW9)
inactive: [1] 0.087 | [2] -0.189 | [3] -0.304 | [4] -0.034 | [5] 0.022 | [6] 0.187 | [7] 0.11 | [8] -0.109 | [9] -0.034 | [10] -0.039

HBQ1 (UniProt P09105)
inactive: [1] 0.058 | [2] -0.048 | [3] -0.043 | [4] 0.006 | [5] 0.014 | [6] -0.05 | [7] 0.032 | [8] -0.047 | [9] -0.119 | [10] 0.021

HP1BP3 (UniProt Q5SSJ5)
inactive: [1] 0.026 | [2] -0.057 | [3] 0.043 | [4] -0.034 | [5] 0.025 | [6] 0.132 | [7] 0.113 | [8] -0.048 | [9] 0.067 | [10] -0.023

FUBP3 (UniProt Q96I24)
inactive: [1] -0.023 | [2] 0.024 | [3] -0.048 | [4] -0.011 | [5] 0.003 | [6] 0.062 | [7] -0.005 | [8] 0.045 | [9] 0.186 | [10] 0.006

GNAS (UniProt Q5JWF2)
UniProt Q5JWF2, sequence (Q5JWF2 whole entry, looked up): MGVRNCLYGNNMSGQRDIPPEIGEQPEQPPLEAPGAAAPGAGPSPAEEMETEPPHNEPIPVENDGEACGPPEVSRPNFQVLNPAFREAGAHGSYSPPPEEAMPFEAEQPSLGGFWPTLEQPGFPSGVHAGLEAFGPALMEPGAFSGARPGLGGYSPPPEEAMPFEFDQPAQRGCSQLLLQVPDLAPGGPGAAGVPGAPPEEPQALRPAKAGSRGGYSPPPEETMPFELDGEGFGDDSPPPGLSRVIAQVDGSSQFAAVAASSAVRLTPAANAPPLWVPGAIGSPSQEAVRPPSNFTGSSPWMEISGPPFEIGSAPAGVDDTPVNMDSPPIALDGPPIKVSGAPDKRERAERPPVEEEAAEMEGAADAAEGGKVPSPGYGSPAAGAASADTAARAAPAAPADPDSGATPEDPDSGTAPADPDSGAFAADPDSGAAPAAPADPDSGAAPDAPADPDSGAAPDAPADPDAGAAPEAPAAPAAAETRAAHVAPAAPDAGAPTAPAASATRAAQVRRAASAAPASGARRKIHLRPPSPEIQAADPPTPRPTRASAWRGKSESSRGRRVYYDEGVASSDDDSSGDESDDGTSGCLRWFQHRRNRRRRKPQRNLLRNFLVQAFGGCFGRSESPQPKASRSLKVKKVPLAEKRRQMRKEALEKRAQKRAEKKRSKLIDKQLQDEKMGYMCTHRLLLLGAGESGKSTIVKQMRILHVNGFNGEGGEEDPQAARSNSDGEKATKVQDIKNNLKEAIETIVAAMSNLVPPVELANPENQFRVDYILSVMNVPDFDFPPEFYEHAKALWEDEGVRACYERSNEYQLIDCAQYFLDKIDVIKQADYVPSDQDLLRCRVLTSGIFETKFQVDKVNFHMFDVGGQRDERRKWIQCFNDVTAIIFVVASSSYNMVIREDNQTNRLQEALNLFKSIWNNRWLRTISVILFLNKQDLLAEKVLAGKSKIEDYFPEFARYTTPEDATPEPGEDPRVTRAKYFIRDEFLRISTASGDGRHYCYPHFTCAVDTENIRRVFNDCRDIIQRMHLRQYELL
inactive: [1] -0.133 | [2] -0.009 | [3] 0.002 | [4] -0.004 | [5] -0.058 | [6] -0.022 | [7] -0.043 | [8] -0.018 | [9] -0.007 | [10] -0.045

HAT1 (UniProt O14929)
UniProt O14929, sequence (O14929 whole entry, looked up): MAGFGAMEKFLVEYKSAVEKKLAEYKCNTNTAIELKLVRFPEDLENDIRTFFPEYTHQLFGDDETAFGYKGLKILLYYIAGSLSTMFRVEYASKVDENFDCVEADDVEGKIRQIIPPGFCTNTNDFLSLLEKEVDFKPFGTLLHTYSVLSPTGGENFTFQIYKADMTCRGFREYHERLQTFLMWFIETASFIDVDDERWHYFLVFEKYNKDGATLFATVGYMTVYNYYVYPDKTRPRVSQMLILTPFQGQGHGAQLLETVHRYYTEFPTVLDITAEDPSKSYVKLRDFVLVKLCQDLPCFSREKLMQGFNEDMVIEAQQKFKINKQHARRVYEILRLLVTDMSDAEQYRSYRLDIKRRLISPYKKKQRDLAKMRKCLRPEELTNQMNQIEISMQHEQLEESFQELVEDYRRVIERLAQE
inactive: [1] 0.002 | [2] 0.006 | [3] -0.076 | [4] 0.01 | [5] 0.053 | [6] 0.001 | [7] 0.071 | [8] 0.052 | [9] -0.055 | [10] -0.016

GEMIN2 (UniProt O14893)
inactive: [1] -0.05 | [2] -0.015 | [3] 0.017 | [4] -0.116 | [5] -0.055 | [6] 0.102 | [7] -0.103 | [8] 0.038 | [10] 0.073
active: [9] 0.375

HRAS (UniProt P01112)
UniProt P01112, sequence (P01112 whole entry, looked up): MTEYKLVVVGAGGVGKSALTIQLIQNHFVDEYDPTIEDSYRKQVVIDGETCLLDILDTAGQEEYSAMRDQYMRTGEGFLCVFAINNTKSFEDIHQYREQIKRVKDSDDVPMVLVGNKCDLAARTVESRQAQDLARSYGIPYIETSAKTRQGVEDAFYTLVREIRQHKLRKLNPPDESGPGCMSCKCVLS
inactive: [1] 0.103 | [2] 0.233 | [3] 0.071 | [5] -0.012 | [6] -0.009 | [7] -0.067 | [8] 0.003 | [9] 0 | [10] 0.007
active: [4] 0.366

HAX1 (UniProt O00165)
inactive: [1] -0.106 | [2] -0.165 | [3] -0.174 | [4] -0.06 | [5] 0.021 | [6] 0.115 | [7] -0.019 | [8] -0.032 | [9] 0.036 | [10] -0.074

HIKESHI (UniProt Q53FT3)
inactive: [1] 0 | [2] -0.045 | [3] -0.046 | [4] -0.053 | [5] -0.003 | [6] -0.05 | [7] 0.021 | [8] 0.002 | [9] 0.026 | [10] -0.056

GLS isoform 3 (UniProt O94925)
inactive: [1] -0.133 | [2] 0.154 | [3] -0.285 | [4] 0.01 | [5] -0.017 | [6] 0.019 | [7] 0.169 | [8] 0 | [9] -0.24 | [10] 0.071

GOLPH3 (UniProt Q9H4A6)
inactive: [1] 0.041 | [2] -0.082 | [3] 0.009 | [4] 0 | [5] 0.022 | [6] 0.014 | [7] 0.071 | [8] -0.013 | [9] 0 | [10] -0.043

GSR (UniProt P00390)
UniProt P00390, sequence (P00390 whole entry, looked up): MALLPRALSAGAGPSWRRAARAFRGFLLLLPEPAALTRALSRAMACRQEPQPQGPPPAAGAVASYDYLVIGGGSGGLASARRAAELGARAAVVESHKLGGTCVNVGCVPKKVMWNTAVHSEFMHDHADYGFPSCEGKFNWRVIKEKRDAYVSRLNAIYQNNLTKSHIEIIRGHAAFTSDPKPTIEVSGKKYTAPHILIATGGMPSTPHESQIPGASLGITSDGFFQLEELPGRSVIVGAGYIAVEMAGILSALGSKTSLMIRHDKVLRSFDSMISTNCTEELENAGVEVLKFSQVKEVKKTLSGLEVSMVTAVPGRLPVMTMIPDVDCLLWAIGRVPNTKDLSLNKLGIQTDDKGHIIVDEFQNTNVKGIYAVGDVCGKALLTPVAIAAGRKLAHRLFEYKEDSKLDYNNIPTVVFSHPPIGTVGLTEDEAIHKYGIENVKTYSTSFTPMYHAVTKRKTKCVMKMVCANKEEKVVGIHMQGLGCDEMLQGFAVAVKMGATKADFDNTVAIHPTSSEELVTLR
inactive: [1] 0.008 | [2] -0.046 | [3] 0 | [4] -0.03 | [5] -0.011 | [6] 0.019 | [7] 0.028 | [8] -0.027 | [9] -0.023 | [10] 0.018

HEATR5B (UniProt Q9P2D3)
inactive: [1] 0.01 | [2] 0.012 | [3] -0.152 | [4] -0.028 | [5] -0.03 | [6] -0.008 | [7] 0 | [8] -0.053 | [9] 0.083 | [10] 0.056

GTF3A (UniProt Q92664)
inactive: [1] -0.04 | [2] -0.095 | [3] 0.046 | [4] -0.098 | [5] -0.013 | [6] 0.026 | [7] 0.06 | [8] 0.043 | [9] 0.011 | [10] -0.072

HNRNPUL1 (UniProt Q9BUJ2)
UniProt Q9BUJ2, sequence (Q9BUJ2 whole entry, looked up): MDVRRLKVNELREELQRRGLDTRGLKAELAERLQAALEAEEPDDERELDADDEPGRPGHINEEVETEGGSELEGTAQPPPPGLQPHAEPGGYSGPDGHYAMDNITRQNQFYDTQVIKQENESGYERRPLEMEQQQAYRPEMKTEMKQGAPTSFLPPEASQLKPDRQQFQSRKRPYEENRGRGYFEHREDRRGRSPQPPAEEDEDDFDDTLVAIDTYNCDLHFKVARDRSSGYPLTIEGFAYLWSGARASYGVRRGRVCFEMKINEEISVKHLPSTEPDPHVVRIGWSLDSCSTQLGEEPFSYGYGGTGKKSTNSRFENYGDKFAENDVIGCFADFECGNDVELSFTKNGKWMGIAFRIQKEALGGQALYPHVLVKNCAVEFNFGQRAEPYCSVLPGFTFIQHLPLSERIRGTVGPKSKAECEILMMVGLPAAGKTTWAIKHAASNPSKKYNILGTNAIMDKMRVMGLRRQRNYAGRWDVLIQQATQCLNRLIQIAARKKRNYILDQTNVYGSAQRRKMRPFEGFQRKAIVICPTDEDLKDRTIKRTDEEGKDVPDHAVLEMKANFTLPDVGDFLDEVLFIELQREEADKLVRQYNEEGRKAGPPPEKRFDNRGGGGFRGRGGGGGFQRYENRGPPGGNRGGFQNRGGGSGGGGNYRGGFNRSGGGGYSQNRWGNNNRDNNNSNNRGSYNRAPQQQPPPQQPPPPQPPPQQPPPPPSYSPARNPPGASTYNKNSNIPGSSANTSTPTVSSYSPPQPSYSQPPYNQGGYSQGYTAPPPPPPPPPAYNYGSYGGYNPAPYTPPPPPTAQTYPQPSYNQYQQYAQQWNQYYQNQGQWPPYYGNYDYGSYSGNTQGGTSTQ
inactive: [1] -0.059 | [2] 0.028 | [3] -0.081 | [4] -0.059 | [5] -0.012 | [6] 0.03 | [7] 0.002 | [8] 0.034 | [9] 0.08 | [10] -0.046

HK2 (UniProt P52789)
inactive: [1] 0.003 | [2] -0.012 | [3] -0.059 | [4] 0.016 | [5] 0.022 | [6] 0.048 | [7] 0.046 | [8] -0.021 | [9] -0.065 | [10] -0.059

HRC (UniProt P23327)
inactive: [1] -0.161 | [2] 0.005 | [3] -0.02 | [4] -0.056 | [5] -0.114 | [6] -0.128 | [7] -0.011 | [8] 0.013 | [9] 0.023 | [10] -0.026

GIGYF2 (UniProt Q6Y7W6)
inactive: [1] -0.102 | [2] -0.062 | [3] -0.046 | [4] -0.079 | [5] 0.024 | [6] 0.103 | [7] 0.06 | [8] -0.004 | [9] -0.016 | [10] -0.065

GYG1 (UniProt P46976)
inactive: [1] 0.012 | [2] -0.017 | [3] 0.075 | [4] 0.134 | [5] -0.019 | [6] -0.056 | [7] -0.011 | [8] 0.049 | [9] 0.037 | [10] -0.057
